From the supplement of paper PMC6897291

Legend:
U-2932 [1] = assay: growth inhibition by drug alone (1 - RLU/untreated control) (fraction); higher = stronger inhibition; settings: 177Lu-lilotomab satetraxetan 0 ug/ml
How it was run: (§1)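 With or without 18 h pretreatment by a radiolabelled anti-CD37 antibody conjugate (~600 MBq/mg; 0.5 µg/ml RIVA, 1 µg/ml U-2932), RIVA and U-2932 cells were washed and plated at 3,000 cells/well. Pre-printed compound doses were 10/100 nM for RIVA and 10/1,000 nM for U-2932. Growth inhibition uses RealTime-Glo RLU relative to the untreated no-drug wells. The calculation is 1 − RLU/mean of 48 such wells per plate, with reads daily from day 3 after 1 h at 37°C.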

RIVA [2] = assay: as above; settings: 177Lu-lilotomab satetraxetan 0 ug/ml
How it was run: as §1

U-2932 [3] = assay: growth inhibition by drug plus 177Lu-lilotomab satetraxetan (1 - RLU/untreated control) (fraction); higher = stronger inhibition; settings: 177Lu-lilotomab satetraxetan 1 ug/ml
How it was run: as §1

RIVA [4] = assay: as above; settings: 177Lu-lilotomab satetraxetan 0.5 ug/ml
How it was run: as §1

SMILES | growth inhibition by drug alone (U-2932 [1]; 10 nM, time (day): 3) | growth inhibition by drug alone (U-2932 [1]; 10 nM, time (day): 4) | growth inhibition by drug alone (U-2932 [1]; 10 nM, time (day): 5) | growth inhibition by drug alone (U-2932 [1]; 10 nM, time (day): 6) | growth inhibition by drug alone (U-2932 [1]; 1000 nM, time (day): 3) | growth inhibition by drug alone (U-2932 [1]; 1000 nM, time (day): 4) | growth inhibition by drug alone (U-2932 [1]; 1000 nM, time (day): 5) | growth inhibition by drug alone (U-2932 [1]; 1000 nM, time (day): 6) | growth inhibition by drug alone (RIVA [2]; 10 nM, time (day): 3) | growth inhibition by drug alone (RIVA [2]; 10 nM, time (day): 4) | growth inhibition by drug alone (RIVA [2]; 10 nM, time (day): 5) | growth inhibition by drug alone (RIVA [2]; 10 nM, time (day): 6) | growth inhibition by drug alone (RIVA [2]; 100 nM, time (day): 3) | growth inhibition by drug alone (RIVA [2]; 100 nM, time (day): 4) | growth inhibition by drug alone (RIVA [2]; 100 nM, time (day): 5) | growth inhibition by drug alone (RIVA [2]; 100 nM, time (day): 6) | growth inhibition by drug plus 177Lu-lilotomab satetraxetan (U-2932 [3]; 10 nM, time (day): 3) | growth inhibition by drug plus 177Lu-lilotomab satetraxetan (U-2932 [3]; 10 nM, time (day): 4) | growth inhibition by drug plus 177Lu-lilotomab satetraxetan (U-2932 [3]; 10 nM, time (day): 5) | growth inhibition by drug plus 177Lu-lilotomab satetraxetan (U-2932 [3]; 10 nM, time (day): 6) | growth inhibition by drug plus 177Lu-lilotomab satetraxetan (U-2932 [3]; 1000 nM, time (day): 3) | growth inhibition by drug plus 177Lu-lilotomab satetraxetan (U-2932 [3]; 1000 nM, time (day): 4) | growth inhibition by drug plus 177Lu-lilotomab satetraxetan (U-2932 [3]; 1000 nM, time (day): 5) | growth inhibition by drug plus 177Lu-lilotomab satetraxetan (U-2932 [3]; 1000 nM, time (day): 6) | growth inhibition by drug plus 177Lu-lilotomab satetraxetan (RIVA [4]; 10 nM, time (day): 3) | growth inhibition by drug plus 177Lu-lilotomab satetraxetan (RIVA [4]; 10 nM, time (day): 4) | growth inhibition by drug plus 177Lu-lilotomab satetraxetan (RIVA [4]; 10 nM, time (day): 5) | growth inhibition by drug plus 177Lu-lilotomab satetraxetan (RIVA [4]; 10 nM, time (day): 6) | growth inhibition by drug plus 177Lu-lilotomab satetraxetan (RIVA [4]; 100 nM, time (day): 3) | growth inhibition by drug plus 177Lu-lilotomab satetraxetan (RIVA [4]; 100 nM, time (day): 4) | growth inhibition by drug plus 177Lu-lilotomab satetraxetan (RIVA [4]; 100 nM, time (day): 5) | growth inhibition by drug plus 177Lu-lilotomab satetraxetan (RIVA [4]; 100 nM, time (day): 6)
C[S+]([O-])c1ccc(-c2nc(-c3ccc(F)cc3)c(-c3ccncc3)[nH]2)cc1 (stereo not drawn) | 0.109 | 0.0691 | 0.0651 | 0.00981 | 0.494 | 0.396 | 0.258 | 0.202 | -0.0319 | 0.0179 | -0.0545 | -0.284 | -0.128 | -0.0437 | -0.0833 | -0.227 | 0.103 | 0.123 | 0.206 | 0.225 | 0.441 | 0.358 | 0.325 | 0.374 | 0.668 | 0.678 | 0.684 | 0.677 | 0.322 | 0.441 | 0.432 | 0.451
CCOc1ccc(Nc2nc(-c3c(C)nc4ccccn34)cs2)cc1 | 0.225 | 0.209 | 0.0949 | 0.0852 | 0.961 | 0.972 | 0.979 | 0.982 | 0.0293 | 0.0644 | -0.0241 | -0.237 | 0.931 | 0.948 | 0.951 | 0.952 | 0.151 | 0.185 | 0.267 | 0.311 | 0.968 | 0.978 | 0.983 | 0.987 | 0.559 | 0.602 | 0.61 | 0.62 | 0.945 | 0.965 | 0.97 | 0.973
Cc1[nH]c2ccccc2c1CCNCc1ccc(/C=C/C(=O)NO)cc1 [Panobinostat] | 0.545 | 0.448 | 0.353 | 0.31 | 0.98 | 0.982 | 0.982 | 0.983 | 0.637 | 0.535 | 0.447 | 0.328 | 0.977 | 0.977 | 0.975 | 0.975 | 0.585 | 0.524 | 0.461 | 0.445 | 0.979 | 0.981 | 0.983 | 0.986 | 0.93 | 0.93 | 0.939 | 0.944 | 0.987 | 0.988 | 0.988 | 0.987
COc1cc2c(NC3CCN(C)CC3)nc(N3CCCN(C)CC3)nc2cc1OCCCN(C)C | 0.0324 | -0.0188 | -0.094 | -0.326 | -0.0483 | -0.0744 | -0.125 | -0.235 | -0.117 | -0.195 | -0.474 | -0.819 | -0.568 | -0.503 | -0.528 | -0.706 | -0.0493 | -0.0119 | 0.0125 | 0.00172 | -0.0195 | -0.0136 | 0.00791 | 0.0785 | 0.365 | 0.464 | 0.475 | 0.499 | 0.316 | 0.452 | 0.453 | 0.469
CN(C)Cc1ccc(-c2nc3cccc4c3n2CCNC4=O)cc1 | 0.121 | 0.0696 | -0.0285 | -0.000931 | 0.038 | 0.056 | -0.00883 | -0.203 | -0.0131 | 0.0265 | -0.0439 | -0.223 | -0.0162 | 0.0398 | 0.00266 | -0.0877 | 0.00803 | 0.0491 | 0.0539 | 0.0786 | 0.0336 | 0.127 | 0.116 | 0.183 | 0.564 | 0.632 | 0.638 | 0.652 | 0.585 | 0.642 | 0.654 | 0.657
CC(C)(C)c1cnc(CSc2cnc(NC(=O)C3CCNCC3)s2)o1 | -0.112 | -0.121 | -0.0865 | -0.0439 | 0.946 | 0.962 | 0.971 | 0.978 | -0.214 | -0.262 | -0.264 | -0.28 | -0.524 | -0.411 | -0.58 | -0.723 | -0.136 | -0.0562 | 0.00872 | 0.121 | 0.955 | 0.966 | 0.975 | 0.983 | 0.484 | 0.533 | 0.556 | 0.564 | 0.267 | 0.359 | 0.373 | 0.353
CC#C[C@]1(O)CC[C@H]2[C@@H]3CCC4=CC(=O)CCC4=C3[C@@H](c3ccc(N(C)C)cc3)C[C@@]21C [Mifepristone (Mifeprex)] | -0.0691 | -0.0767 | -0.047 | 0.0535 | -0.0327 | -0.0148 | -0.0455 | 0.0917 | -0.296 | -0.283 | -0.273 | -0.268 | -0.146 | -0.253 | -0.254 | -0.235 | -0.019 | 0.0308 | 0.0649 | 0.159 | -0.0642 | -0.00915 | 0.0416 | 0.233 | 0.413 | 0.477 | 0.486 | 0.497 | 0.391 | 0.438 | 0.445 | 0.436
CO[C@H]1C[C@@H]2CC[C@@H](C)[C@@](O)(O2)C(=O)C(=O)N2CCCC[C@H]2C(=O)O[C@H]([C@H](C)C[C@@H]2CC[C@@H](O)[C@H](OC)C2)CC(=O)[C@H](C)/C=C(\C)[C@@H](O)[C@@H](OC)C(=O)[C@H](C)C[C@H](C)/C=C/C=C/C=C/1C [Rapamycin (Sirolimus)] | 0.724 | 0.686 | 0.609 | 0.544 | 0.737 | 0.722 | 0.658 | 0.599 | 0.777 | 0.792 | 0.785 | 0.748 | 0.8 | 0.833 | 0.827 | 0.803 | 0.692 | 0.666 | 0.631 | 0.623 | 0.703 | 0.69 | 0.662 | 0.657 | 0.839 | 0.875 | 0.88 | 0.873 | 0.829 | 0.867 | 0.88 | 0.878
COc1c(C)c2c(c(O)c1C/C=C(\C)CCC(=O)O)C(=O)OC2 [Mycophenolic (Mycophenolate)] | 0.183 | 0.162 | 0.104 | 0.147 | 0.779 | 0.83 | 0.78 | 0.716 | 0.102 | 0.108 | 0.06 | -0.0787 | 0.409 | 0.362 | 0.284 | 0.202 | 0.128 | 0.131 | 0.191 | 0.311 | 0.759 | 0.81 | 0.733 | 0.662 | 0.534 | 0.601 | 0.625 | 0.635 | 0.712 | 0.719 | 0.736 | 0.739
O=C(O)CC[C@H]1CC[C@@](c2cc(F)ccc2F)(S(=O)(=O)c2ccc(Cl)cc2)CC1 | 0.105 | 0.0715 | -0.0926 | -0.0883 | 0.0344 | 0.041 | -0.0603 | -0.0323 | 0.072 | 0.0162 | -0.0366 | -0.42 | -0.186 | -0.2 | -0.179 | -0.202 | 0.00844 | 0.0724 | 0.123 | 0.147 | 0.000893 | 0.0697 | 0.0856 | 0.142 | 0.613 | 0.631 | 0.645 | 0.643 | 0.453 | 0.522 | 0.543 | 0.556
Cn1cnc([N+](=O)[O-])c1Sc1ncnc2[nH]cnc12 [Azathioprine (Azasan, Imuran)] | 0.0201 | -0.00369 | 0.00367 | 0.0444 | 0.0785 | 0.0404 | 0.00445 | 0.131 | -0.0287 | -0.0923 | -0.12 | -0.24 | -0.168 | -0.224 | -0.259 | -0.337 | 0.00188 | 0.0643 | 0.101 | 0.167 | 0.0755 | 0.0766 | 0.124 | 0.326 | 0.505 | 0.533 | 0.565 | 0.573 | 0.444 | 0.518 | 0.521 | 0.529
c1ccc2c(-c3cnn4cc(-c5ccc(N6CCNCC6)cc5)cnc34)ccnc2c1 | -0.114 | -0.118 | -0.0883 | 0.0163 | -0.0225 | -0.0275 | -0.0302 | 0.125 | -0.24 | -0.273 | -0.265 | -0.249 | -0.167 | -0.254 | -0.224 | -0.213 | -0.113 | -0.0441 | 0.0116 | 0.0932 | -0.0291 | -0.0174 | 0.0152 | 0.209 | 0.399 | 0.521 | 0.544 | 0.537 | 0.307 | 0.408 | 0.431 | 0.436
O=C(Nc1ccccc1-c1cn2c(CN3CCNCC3)csc2n1)c1cnc2ccccc2n1 | 0.102 | 0.0775 | -0.0151 | -0.0612 | 0.0868 | 0.0879 | 0.00704 | -0.1 | 0.0628 | 0.0902 | 0.0591 | -0.163 | -0.0368 | -0.02 | -0.0409 | -0.193 | 0.0225 | 0.0594 | 0.101 | 0.14 | 0.141 | 0.171 | 0.103 | 0.146 | 0.404 | 0.522 | 0.563 | 0.562 | 0.418 | 0.513 | 0.516 | 0.514
CN(C)CCCCSC(=N)N | 0.0803 | 0.0562 | -0.0181 | -0.016 | -0.0315 | 0.00953 | -0.0703 | -0.245 | -0.0402 | -0.0677 | -0.106 | -0.316 | -0.0334 | -0.0664 | -0.0858 | -0.22 | 0.0342 | 0.0372 | 0.0384 | 0.0444 | -0.0939 | 0.0263 | -0.0236 | -0.0661 | 0.357 | 0.498 | 0.532 | 0.544 | 0.259 | 0.415 | 0.415 | 0.398
